Most compounds without a hit are left out; they make up all but 4% or so of the library.
TROY NFkB inh: blocks TROY-dependent signaling in reporter cells | 0.98% of 360,000 active | inhibition, % at 10 µM | Q293 LMP1-TROYcd NF-kB luciferase reporter, 4 h;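 active = compounds whose plate-normalised and pattern-corrected inhibition of the luciferase reporter signal at the single screening dose is 50% or more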
CF NFkB inh: cystic fibrosis NF-kB activation inhibition | KKLEB NF-kB-GFP reporter, PAF-induced, GFP fluorescence overnight | 0.86% of 360,000 active | inhibition, % at 5 µM;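 active = at least 50% inhibition at 5 µM, scaled per plate between neutral and stimulator controls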;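 also: PAF is a Pseudomonas aeruginosa culture filtrate used as stimulus; plate controls were PAF-stimulated DMSO wells for no effect and unstimulated DMSO wells for full effect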
HIF-2a inh: HIF-2a inhibition. AID 624352. 0.72% of 360,000 active. 786-0 RCC cells HIF-2a reporter, luciferase luminescence, overnight. inhibition, % at 18.8 µM;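 active = inhibition of the luminescence signal of 40% or more relative to plate controls, in a single-dose primary screen at 18.75 µM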
TWEAK-Fn14 inh: TWEAK-Fn14 signaling inhibition | TWEAK-stimulated Fn14 reporter cells, luciferase luminescence, 8 h | inhibition, % at 10 µM | 2% of 360,000 active | AID 1159606; in the data active = inhibition above about 50%
Peg3 prom inh: Peg3 promoter activity inhibition | HeLa PEG-Prom luciferase reporter, luminescence, overnight | inhibition, % at 20 µM | 1.7% of 360,000 active;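 active = inhibition of at least 50% at 20 µM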
KKLEB tox: counter-screen for CF NF-kB inhibitors: cytotoxicity; KKLEB CF airway cells viability, ATPlite luminescence, overnight; hits give low values; cells stimulated with P. aeruginosa culture filtrate; activity change (cytotoxicity), % at 5 µM; 0.36% of 360,000 active;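 active = corrected activity change at or below -50% at 5 µM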
Active calls of the source: *.

Results for O=C(Nc1ccc2nc3n(c(=O)c2c1)CCCC3)c1ccccc1F ?
TROY NFkB inh: -11; CF NFkB inh: -5; HIF-2a inh: -154; TWEAK-Fn14 inh: -29; Peg3 prom inh: -120; KKLEB tox: 3

How did O=C1OC2(CCCCC2)OC(=O)C1=CNc1nccs1 do in these assays?
CF NFkB inh: 9; HIF-2a inh: 15; TWEAK-Fn14 inh: 55*; Peg3 prom inh: -5; KKLEB tox: 4

What do the screens show for `O=C(CCCCCNc1nc(=S)[nH]c2ccccc12)NCCc1c[nH]c2ccccc12`?
TROY NFkB inh: 38; CF NFkB inh: 13; HIF-2a inh: 19; TWEAK-Fn14 inh: 41; Peg3 prom inh: 51*; KKLEB tox: 4

How did CCN1CCN(C(=O)CN2C(=O)c3ccccc3S2(=O)=O)CC1 do in these assays?
TROY NFkB inh: 62*; CF NFkB inh: -18; HIF-2a inh: -124; TWEAK-Fn14 inh: 28; Peg3 prom inh: -114; KKLEB tox: 3

Results for COc1ccc(NC(=O)CCc2nc3ccccc3s2)c(OC)c1 ?
TROY NFkB inh: -1; CF NFkB inh: -6; HIF-2a inh: -26; TWEAK-Fn14 inh: -24; Peg3 prom inh: -20; KKLEB tox: 0

How did CC(=O)c1ccc(NC(=O)CSc2n[nH]c(-c3cccnc3)n2)cc1 do in these assays?
TROY NFkB inh: -8; CF NFkB inh: 4; HIF-2a inh: -18; TWEAK-Fn14 inh: -10; Peg3 prom inh: -36; KKLEB tox: 0

What do the screens show for `O=C(Oc1ccc(/C=N/n2cnnc2)cc1)c1cccc([N+](=O)[O-])c1`?
TROY NFkB inh: 56*; CF NFkB inh: 37; HIF-2a inh: 21; TWEAK-Fn14 inh: 10; Peg3 prom inh: 19; KKLEB tox: -4

What do the screens show for `Cc1cc2nc(-c3ccc(SCC(=O)N4CCc5ccccc54)nc3)[nH]c2cc1C`?
TROY NFkB inh: 0; CF NFkB inh: 29; HIF-2a inh: -211; TWEAK-Fn14 inh: 10; Peg3 prom inh: 114*; KKLEB tox: -52*

Results for CS(=O)(=O)N(CC(=O)Nc1ccccc1C(=O)NCc1ccco1)c1ccc2c(c1)OCCO2 ?
TROY NFkB inh: 20; CF NFkB inh: 7; HIF-2a inh: -10; TWEAK-Fn14 inh: 0; Peg3 prom inh: 24; KKLEB tox: 2

Source: PubChem BioAssay
